Compound activity deposited in PubChem BioAssay by National Center for Advancing Translational Sciences (NCATS).
FMDV inh = blocks foot and mouth disease virus | FMDV antiviral cell-based qHTS | AID 1159524 | actives 1.2% (n = 410,000) | Potency, µM (highest dose often 57.9 µM), inactives show at the top dose activity change, negative = inhibition, most hits filed as inhibitors; calls by dose curve; tested in HEK293T cells; also: read-out not given here; potency is read from the fitted curve at half-maximal effect; nearly all actives have a fitted effect of over 45% in size
Vaccinia mCherry = vaccinia inhibition (mCherry reporter) | Vaccinia virus mCherry reporter infection, fluorescence | Potency, µM (titrated, usually from 36.5 µM), for the others: top-dose activity change, negative = inhibition, most hits filed as inhibitors | actives 0.63% (n = 310,000); calls by dose curve; tested in A549 cells; also: potency is read from the fitted curve at half-maximal effect; nearly all actives have a fitted effect of over 35% in size
HCMV antiviral = blocks human cytomegalovirus replication; AID 1259415; HFF cells, HCMV-luciferase reporter, 72 h; active compounds read low; activity change, negative = inhibition, % at 57.5 µM; actives 4.5% (n = 410,000); in the data active = activity change below about -60%; inconclusive = no clear call, values can overlap the other calls; inactive = above about -39%
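Human foreskin fibroblasts infected with luciferase-reporter HCMV at MOI 1 PFU/cell, compounds at two doses. Luciferase measured 72 h post infection; normalized to buffer-only basal and Salinomycin (10uM) controls.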
Vaccinia Venus = vaccinia inhibition (Venus reporter). Vaccinia virus Venus reporter expression, fluorescence. Potency, µM (top dose mostly 36.5 µM), for inactives: at the highest dose activity change, negative = inhibition, actives largely listed as inhibitors. actives 0.46% (n = 330,000). AID 720580; calls by dose curve; tested in A549 cells; also: potency is read from the fitted curve at half-maximal effect; nearly all actives have a fitted effect of over 30% in size
HCV inh = inhibitors of hepatitis C virus infection. Huh7.5.1 HCVcc-Cre infection, luciferase reporter, 44 h. Potency, µM (top dose mostly 41.8 µM), for inactives: at the top dose activity change, negative = inhibition, usual class: inhibitors. actives 3.4% (n = 340,000). AID 651820; active = well fitted inhibition curve with a large enough effect; inconclusive = small, poorly fitted or top-dose-only effect, or another doubt; inactive = no such curve, though single readings can be large or run the other way; also: potency is read from the fitted curve at half-maximal effect
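Whole-lifecycle infectious HCVcc-Cre system; cells 1,000/well, compound then virus (~0.5 moi) added 4 h after plating, 44 h culture. Luciferase read 15 sec following 15 min substrate incubation, room temp.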
Active calls of the source: *; [ ] = remark or other dose. The list is not random: actives were taken first. Their share in the collection is about 7.3%. % is scaled to controls: 0 for no effect and ±100 for the full control effect.

For CN1CCN(Cc2ccc(-c3ccc(Cl)cc3)o2)CC1 the results were FMDV inh 15.9%, HCMV antiviral -9.2 and HCV inh 14.1µM*.
Screening Cc1ccc(C(C)C)c(OCCNC(=S)Nc2cccc3ccccc23)c1 returned FMDV inh inconclusive, HCMV antiviral -24.8 and HCV inh 31.6µM*.
Clc1ccc(-c2csc3ncnc(NCCN4CCOCC4)c23)cc1 was read as FMDV inh inconclusive, Vaccinia mCherry -27.3%, HCMV antiviral -75.0*, Vaccinia Venus inconclusive and HCV inh inconclusive.
O=[N+]([O-])c1cc(S(=O)(=O)Oc2ccccc2)ccc1Cl was read as FMDV inh inconclusive, Vaccinia mCherry inconclusive, HCMV antiviral -88.7*, Vaccinia Venus inconclusive and HCV inh inconclusive.
`c1ccc(COc2ccc(OCCCCN3CCCCC3)cc2)cc1` gave FMDV inh 19.9%, Vaccinia mCherry -13.1%, HCMV antiviral 39.3, Vaccinia Venus -25.4% and HCV inh 25.1µM*.
For CCc1cccc(NC(=O)CSc2ncccc2C(=O)Oc2ccccc2Cl)c1 the results were FMDV inh -2.8%, Vaccinia mCherry -10.9%, HCMV antiviral 38.8 and Vaccinia Venus -11.7%.
CC(CCc1ccccc1)NC(=O)N1CCOCC1 (centres undefined) was read as FMDV inh -8.0%, Vaccinia mCherry -13.5%, HCMV antiviral -30.4, Vaccinia Venus -1.7% and HCV inh 16.4%.
Cc1sc(NC(=O)c2ccco2)nc1-c1ccc2c(c1)CC(C)N2C(=O)C1CC1 (centres undefined) was read as FMDV inh 14.1µM*, HCMV antiviral -96.9* and HCV inh 5.01µM*.
Screening O=C1/C(=C\c2ccco2)SC(=S)N1C1CCS(=O)(=O)C1 (centres undefined) returned FMDV inh 0.0%, Vaccinia mCherry inconclusive, HCMV antiviral -73.5*, Vaccinia Venus 3.5% and HCV inh 11.1%.
CC(C)(C)C1CCC(OCC(O)CN2CCN(Cc3ccccc3)CC2)CC1 (centres undefined) was read as FMDV inh inconclusive, HCMV antiviral 0.1 and HCV inh 31.6µM*.
Screening Cn1c(SC2=CS(=O)(=O)c3ccccc32)nc2ccccc21 returned FMDV inh 28.2µM*, HCMV antiviral -97.9*, Vaccinia Venus inconclusive and HCV inh 6.31µM*.
`O=[N+]([O-])c1ccc(S(=O)(=O)N2CCN(c3nc(-c4cccs4)nc4ccccc34)CC2)cc1` gave Vaccinia mCherry -15.5% and Vaccinia Venus -11.8%.
Screening CCCCn1c(=N)n(CCOc2ccccc2OC)c2ccccc21 returned FMDV inh inconclusive, Vaccinia mCherry -18.6%[7.34 µM], HCMV antiviral -70.5* and Vaccinia Venus -20.4%[7.34 µM].
`Cc1ccc(OCC(=O)NCC2(N3CCN(C)CC3)CCCCC2)cc1C` gave FMDV inh -19.5%, Vaccinia mCherry -12.7%, HCMV antiviral -36.8 and Vaccinia Venus -1.5%.
Screening Cc1ncc2c(c1CNC(=O)c1cncs1)CCN(C(=O)c1cc(F)c(F)cc1F)C2 returned FMDV inh -4.3%, Vaccinia mCherry inactive and Vaccinia Venus -24.6%.
O=C(Cn1ncc2c1-c1ccccc1OC2)N1CCc2ccccc21 was read as FMDV inh -26.3%, Vaccinia mCherry -25.6%, HCMV antiviral -1.1, Vaccinia Venus -17.8% and HCV inh -7.9%.
CCCOc1c(Cl)cc(C(=O)Nc2ccc3c(c2)OCO3)cc1OCC was read as FMDV inh inconclusive, Vaccinia mCherry inconclusive, HCMV antiviral -17.3, Vaccinia Venus inconclusive and HCV inh 12.6µM*.
For Cc1nc(Cl)sc1C(=O)Nc1ccc(F)cc1 the results were FMDV inh 6.9%, Vaccinia mCherry inactive, HCMV antiviral 60.7, Vaccinia Venus -16.7% and HCV inh 22.7%.
For CCCSc1ncc(Cl)c(C(=O)N(Cc2ccccc2)c2ccc(OC)cc2)n1 the results were FMDV inh inconclusive, Vaccinia mCherry inconclusive, HCMV antiviral -75.4* and Vaccinia Venus inconclusive.
Cc1cc(-c2cc(F)cc3c2OC(CNC(=O)CCn2cncn2)C3)ccc1F (centres undefined) was read as FMDV inh -7.4%, Vaccinia mCherry -13.7% and Vaccinia Venus -0.6%.
